The structures appear in SMILES notation. “And” between values parts separate entries of the source, which are not always exact repeats. Equal entries are not always repeated. A number with no mark means an inactive call. Inconclusive results are not listed. The source made the active and inactive calls. The call rests on the fitted dose curve; in most records, active means well fitted curve in the direction sought with a large enough effect; inconclusive means small, poorly fitted or top-dose-only effect, or another doubt; inactive means no such curve, though single readings can be large; an effect the other way counts as inactive or inconclusive.

The subject of assay [1] is Zika virus NS2B-NS3 protease (linked construct). Put plainly: Confirmatory screen NINDS AMC qHTS for Zika virus inhibitors (AID 1347152). Further: nearly all actives have a fitted effect of over 70% in size. Further: potency means the concentration at half of the fitted maximal effect.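 On activity change, negative = inhibition: AMC fluorescence gain from cleaved Bz-Nle-KRR-AMC substrate over 15 min; top concentration of the series differs between compounds; 0% = no-inhibitor control and -100% = no-enzyme control.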 Put shortly: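 Linked NS2B-NS3 1 nM, Tris pH 8.0/0.01% Tween 20; cpd 15 min RT dark; + Nle-KRR-AMC 10 µM (Km 18.3 µM); read 0 and 15 min, 340/450 nm; %inh vs controls, 4-param Hill.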
For orientation: In qHTS, concentration-response curves come from the screen itself.

Assay [2] deals with Zika virus NS2B-NS3 protease (unlinked complex). In words: Confirmatory screen GU AMC qHTS for Zika virus inhibitors (AID 1347153).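 Further: percent inhibition with 0% = no inhibitor control and 100% = no enzyme control; nearly all actives have a fitted effect of over 70% in size.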 Put shortly:
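Unlinked enzyme 25 nM, Tris pH 8.0/0.01% Tween 20; cpd 15 min RT, dark; + AMC substrate 10 µM (Km 18.3 µM); 340/450 nm read at t0 and 15 min; % inhibition → 4-param fit.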

The subject of assay [3] is Zika virus NS2B-NS3 protease. Put plainly: Primary screen GU AMC qHTS for Zika virus inhibitors (AID 1347154). Further: nearly all actives have a fitted effect of over 70% in size. Further: potency means the concentration at half of the fitted maximal effect.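 On activity change, negative = inhibition: 0% = no-inhibitor control and -100% = no-enzyme control.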 The gist of the method: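 Unlinked Zika NS2B hydrophilic domain/NS3 protease domain noncovalent complex (25 nM final) in 10 mM Tris-HCl pH 8.0, 0.01% Tween 20, with AMC peptide substrate. Fluorescence (ex 340, em 450 nm) change over 15 min, room temperature; percent inhibition fitted to 4-parameter Hill equation.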

The nature of assay [4]: Confirmatory screen NINDS Rhodamine qHTS for Zika virus inhibitors (AID 1347161). Further: nearly all actives have a fitted effect of over 60% in size. Further: potency means the concentration at half of the fitted maximal effect.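 On activity change, negative = inhibition: purified Zika NS2B-NS3 protease with linked NS2B cofactor domain and Rhodamine110 peptide substrate; series mostly up to about 110 µM; plate controls were no-inhibitor control for no effect and no-enzyme control for full effect.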 The gist of the method:
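Each compound, titrated, sat 15 min with 25 nM linked protease before 1.5 microM Rhodamine110 substrate went in. Fluorescence gain over the next 15 min, in pH 8.0 Tris with Tween 20, gave Hill-fitted curves.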

For assay [5], the target named is Lysine-specific demethylase 5B (Homo sapiens) (UniProt Q9UGL1). Put plainly: Optimization screen for KDM5B Histone Demethylases FDH coupled qHTS against the LOPAC library (AID 1347166). Further: 0% is about no effect. Put shortly: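 KDM5BDeltaAP (200nM final) in 50mM HEPES pH 7.5, 0.01% Tween-20 was preincubated with compound for 10 min at room temperature. A substrate mix of 12.5uM H3K4Me3, 25uM a-ketoglutarate, ascorbate, Fe2+, NAD+ and formaldehyde dehydrogenase was then added. NADH fluorescence (340/450 nm) was read initially and after 30 min.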
Lysine-specific demethylase 5B (Homo sapiens), sequence (Q9UGL1 whole entry, looked up): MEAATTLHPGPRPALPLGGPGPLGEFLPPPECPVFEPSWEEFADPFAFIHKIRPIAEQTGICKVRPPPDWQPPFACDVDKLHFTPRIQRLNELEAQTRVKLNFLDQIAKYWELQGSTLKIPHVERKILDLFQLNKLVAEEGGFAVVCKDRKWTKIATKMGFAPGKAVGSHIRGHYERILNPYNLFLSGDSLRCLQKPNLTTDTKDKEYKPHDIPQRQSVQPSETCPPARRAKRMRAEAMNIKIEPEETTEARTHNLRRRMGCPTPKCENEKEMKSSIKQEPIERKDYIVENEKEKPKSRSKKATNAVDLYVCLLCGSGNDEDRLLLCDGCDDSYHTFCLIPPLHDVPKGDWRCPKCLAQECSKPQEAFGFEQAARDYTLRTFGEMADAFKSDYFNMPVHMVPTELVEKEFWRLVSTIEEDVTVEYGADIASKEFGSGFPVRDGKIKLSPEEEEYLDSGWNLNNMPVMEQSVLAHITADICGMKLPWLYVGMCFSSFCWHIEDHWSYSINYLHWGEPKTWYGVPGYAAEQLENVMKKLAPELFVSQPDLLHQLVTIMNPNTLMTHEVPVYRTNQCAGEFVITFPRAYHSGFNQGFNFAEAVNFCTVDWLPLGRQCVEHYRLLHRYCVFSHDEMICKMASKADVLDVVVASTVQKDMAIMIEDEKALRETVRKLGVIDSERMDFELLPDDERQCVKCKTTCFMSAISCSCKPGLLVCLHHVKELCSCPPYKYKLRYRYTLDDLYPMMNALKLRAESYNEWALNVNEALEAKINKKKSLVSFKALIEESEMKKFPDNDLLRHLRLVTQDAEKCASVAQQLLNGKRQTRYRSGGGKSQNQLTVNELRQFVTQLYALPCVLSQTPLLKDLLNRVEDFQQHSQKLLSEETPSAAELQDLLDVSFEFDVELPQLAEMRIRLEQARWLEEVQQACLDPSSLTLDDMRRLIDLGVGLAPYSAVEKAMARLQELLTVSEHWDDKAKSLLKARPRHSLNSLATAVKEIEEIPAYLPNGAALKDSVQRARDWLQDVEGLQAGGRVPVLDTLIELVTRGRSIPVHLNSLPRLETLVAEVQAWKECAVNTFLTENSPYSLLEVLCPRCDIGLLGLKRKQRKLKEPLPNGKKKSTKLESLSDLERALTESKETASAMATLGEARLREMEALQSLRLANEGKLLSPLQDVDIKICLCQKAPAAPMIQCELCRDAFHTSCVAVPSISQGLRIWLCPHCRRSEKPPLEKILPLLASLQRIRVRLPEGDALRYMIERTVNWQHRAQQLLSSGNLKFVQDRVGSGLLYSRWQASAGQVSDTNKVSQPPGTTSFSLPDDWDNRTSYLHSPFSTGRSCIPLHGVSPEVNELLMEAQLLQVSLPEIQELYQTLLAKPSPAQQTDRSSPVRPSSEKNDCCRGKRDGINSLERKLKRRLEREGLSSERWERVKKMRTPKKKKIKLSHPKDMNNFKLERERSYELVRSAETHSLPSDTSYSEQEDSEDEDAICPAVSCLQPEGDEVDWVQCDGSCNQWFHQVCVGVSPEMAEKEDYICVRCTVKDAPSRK

Assay [6] is described as follows: Vero cells viability qHTS for Zika virus inhibitors (AID 1347167). Further: on the % scale 0 is the no-effect control and ±100 the full control effect. Put shortly:
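To flag cytotoxic protease inhibitors, viability is measured by ATP-dependent luminescence (CellTiter Glo) after cells attached overnight receive compound for 24 to 48 hours in DMEM with 4% FBS.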

Assay [7] is described as follows: qHTS to identify inhibitors of the type 1 interferon - major histocompatibility complex class I in skeletal muscle: primary screen against the NCATS LOPAC collection (AID 1347405).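 Further: lytic HiBiT luminescence reporting HLA-B protein level; on the % scale 0 is the no-effect control and ±100 the full control effect.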 Put shortly:
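After 24 h at 37 C with compounds (7-point, 1:4.3 dilutions, 46 uM top final) plus 4 ng/ml IFN-beta, luminescence from lytic HiBiT detection was measured. HLA-B*08:01 in C25cl48 myoblasts carried an endogenous C-terminal HiBiT tag; medium lacked dexamethasone.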

Assay [8] can be described thus: qHTS for inhibitors of adenylyl cyclases using a fission yeast platform: a pilot screen against the NCATS LOPAC library (AID 1347410).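 Further: plate controls were DMSO vehicle for no effect and DPI positive control for full effect.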 Put shortly:
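Read-out: fbp1-GFP fluorescence by laser scanning cytometry (488 nm laser), a gain of signal when AC/cAMP-PKA signalling is inhibited. Strain CHP2027 expressing AC9, GNAS and PDE4D2; compounds at up to 57 µM; 18 h, 30C.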

A short description of assay [9]: qHTS to identify inhibitors of the type 1 interferon - major histocompatibility complex class I in skeletal muscle: primary screen against the NCATS Mechanism Interrogation Plate v5.0 (MIPE) Libary (AID 1347411).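 Further: plate controls were vehicle for no effect and reference inhibitor for full effect; nearly all actives have a fitted effect of over 65% in size.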 Put shortly: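 Luminescence from CRISPR HiBit-tagged endogenous HLA-B in human myoblasts reported MHC class I level after 24 h of IFN-beta (4 ng/ml) plus compound. Compounds ran as 11-point 1:3 series, top 46 uM final.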

Assay [10] concerns the target Protein phosphatase 1D (Homo sapiens) (UniProt O15297). Put plainly: RapidFire Mass Spectrometry qHTS Assay for Modulators of WT P53-Induced Phosphatase 1 (WIP1) (AID 1347424).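 Further: amount of dephosphorylated VEPPL-S-QETFS peptide product formed by WIP1; series mostly up to about 63 µM; plate controls were DMSO wells for no effect and GSK830371 inhibitor control at 10 µM for full effect.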 The gist of the method: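 Mass-spectrometric measurement of dephosphorylated peptide after a 5 min room-temperature reaction of 10 nM WIP1 with 2 uM phosphopeptide, following 1 h compound preincubation in 30 mM MgCl2 buffer.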

A short description of assay [11]: Validation qHTS assay for inhibitors of Activation Induced Cytidine Deaminase (AID): UDG Counterscreen signal (AID 1347427). Further: 0% is about no effect. Put shortly:
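Fluorescence at 560 nm excitation, 665 nm emission reports UDG signal after 250 mM NaOH (2x) addition and 30 min. Enzymes (AID 1 uM, UDG 2 U/mL, at 4/3x) preincubated 10 min with compound, then 4 h with 4x 250 nM DJC20/DJC23 substrate at room temperature.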

Assay [12] has as its system Zika virus NS2B-NS3 protease (unlinked complex). In words: Primary screen GU Rhodamine qHTS for Zika virus inhibitors: Unlinked NS2B-NS3 protease assay (AID 1347159). Further: nearly all actives have a fitted effect of over 60% in size. Further: potency means the concentration at half of the fitted maximal effect. On activity change, negative = inhibition: on the % scale 0 is the no-effect control and ±100 the full control effect. Put shortly:
(§1)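 Unlinked NS2B/NS3, 25 nM; Rhod110 peptide, 1.5 microM; compounds, up to 114 microM. Reaction run 15 min at RT in 10 mM Tris-HCl pH 8.0, 0.01% Tween 20; kinetic fluorescence change fitted with a 4-parameter Hill model.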

Assay [13] has as its system Zika virus NS2B-NS3 protease (linked construct). Put plainly: Primary screen NINDS Rhodamine qHTS for Zika virus inhibitors (AID 1347160). Further: nearly all actives have a fitted effect of over 55% in size. Put shortly:
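Single-chain NS2B-NS3 protease, 25 nM, pH 8.0; compounds preincubated 15 min. Activity: Rhodamine110 release from 1.5 microM substrate over 15 min, room temperature, data fitted to 4-parameter Hill.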

Assay [14] is described as follows: Tertiary RLuc qRT-PCR qHTS assay for Zika virus inhibitors (AID 1347169). Further: nearly all actives have a fitted effect of over 55% in size. Further: potency means the concentration at half of the fitted maximal effect. Put shortly: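 Luminescence read-out: live-cell Renilla luciferase substrate applied to infected Vero cells, signal measured after 1-1.5 hrs. Cells had received compound before ZIKV-RLuc (Cambodian strain, MOI 1-2) infection and were incubated 48-72 hrs at 37 degrees C.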
In general terms: In qPCR the cycle at which signal appears reflects the starting amount.

A short description of assay [15]: qHTS to identify inhibitors of the type 1 interferon - major histocompatibility complex class I in skeletal muscle: primary screen against the NCATS Pharmaceutical Collection (AID 1347407). Further: on the % scale 0 is the no-effect control and ±100 the full control effect. The gist of the method:
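HLA-B HiBiT myoblasts, dexamethasone-free growth medium + 4 ng/ml IFN-b; compounds pinned 1 h after seeding, […] from 46 uM; 24 h, 37 C, 5% CO2; lytic HiBiT detection, 10 min RT, luminescence.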

A short description of assay [16]: Confirmatory screen GU Rhodamine qHTS for Zika virus inhibitors qHTS (AID 1347157). Further: potency means the concentration at half of the fitted maximal effect; nearly all actives have a fitted effect of over 70% in size. Put shortly:
as §1

Assay [17] in a line: ZIKV-mCherry secondary qHTS for Zika virus inhibitors (AID 1347158). Further: top concentration of the series differs between compounds. The gist of the method: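 Percent infection is the share of Hoechst-identified Vero nuclei with mCherry signal above 450 RFU (3 SD over negative controls). Cells were infected with recombinant ZIKV-mCherry at MOI 1 after compound addition and imaged 48–72 h later.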
For assay [18], the system named is Zika virus NS2B-NS3 protease (linked). In words: 384 well plate NINDS AMC confirmatory qHTS for Zika virus inhibitors (AID 1347163). Further: potency means the concentration at half of the fitted maximal effect; nearly all actives have a fitted effect of over 50% in size. Put shortly:
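Fluorescence at 355/460 nm was read after 25 minutes of cleavage of 30 microM Ac-VKTGKR-AMC at room temperature, in the dark. Before substrate addition, compounds (up to 1 mM final) sat ~15 minutes with 5, 30 or 60 nM linked protease. Signals were normalized to no-enzyme and no-inhibitor wells.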

Assay [19] has as its system Zika virus NS2B-NS3 protease (linked construct). Put plainly: 384 well plate NINDS Rhodamine confirmatory qHTS for Zika virus inhibitors (AID 1347164).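 Further: fluorescence from protease cleavage of Ac-LKRR-rhodamine 110 substrate; potency means the concentration at half of the fitted maximal effect; nearly all actives have a fitted effect of over 65% in size.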 Put shortly:
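Fluorescence read at ex 485 nm/em 538 nm, 25 min after adding 10 microM Ac-LKRR-Rd substrate at room temperature in the dark; signal normalized to no-enzyme and no-inhibitor controls. Enzyme final 5, 30 or 60 nM; compounds, ~15 min preincubation.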

Protein phosphatase 1D (Homo sapiens), sequence (O15297 whole entry, looked up): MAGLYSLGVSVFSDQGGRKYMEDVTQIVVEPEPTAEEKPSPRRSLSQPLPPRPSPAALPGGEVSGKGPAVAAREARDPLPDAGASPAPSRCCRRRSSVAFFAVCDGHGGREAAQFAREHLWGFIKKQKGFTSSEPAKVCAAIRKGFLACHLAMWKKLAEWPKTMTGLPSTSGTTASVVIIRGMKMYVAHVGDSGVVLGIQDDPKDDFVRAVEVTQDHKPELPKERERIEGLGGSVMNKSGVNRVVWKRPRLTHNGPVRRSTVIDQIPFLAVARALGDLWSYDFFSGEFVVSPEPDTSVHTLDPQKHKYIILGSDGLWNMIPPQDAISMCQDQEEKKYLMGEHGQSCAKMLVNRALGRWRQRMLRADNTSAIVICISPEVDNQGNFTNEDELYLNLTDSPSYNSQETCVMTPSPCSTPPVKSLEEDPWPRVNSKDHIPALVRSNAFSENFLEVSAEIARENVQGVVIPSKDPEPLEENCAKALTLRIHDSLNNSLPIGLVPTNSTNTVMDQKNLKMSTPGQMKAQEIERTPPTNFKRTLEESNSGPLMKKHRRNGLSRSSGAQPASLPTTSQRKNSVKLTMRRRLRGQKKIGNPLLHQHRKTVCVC

As for `CN1CCN(CCCN2c3ccccc3Sc3ccc(C(F)(F)F)cc32)CC1`, the Potency entry in assay [1], in assay [2], in assay [3], in assay [4], in assay [7] and in assay [9] was “inactive” throughout. For the same molecule, the Potency result in assay [10] is “inactive”. Moreover, the result in [5], in assay [6], in assay [8] and in assay [11] was inactive.
Take `COc1ccc(-c2ccc3c(N4CCOC[C@H]4C)nc(N4CCOC[C@H]4C)nc3n2)cc1CO`: in [3], the Potency is 6.81 µM (active).
For the molecule `CCN(CC)CCCC(C)Nc1ccnc2cc(Cl)ccc12` (centres undefined), the Potency result in assay [1], in assay [2], in assay [3], in [4], in assay [14] and in assay [7] was “inactive” in each case. In addition, the Potency result in assay [10] was “inactive”. Also, the activity change, negative = inhibition in assay [12] is 52.4% [at 19.1 µM]; in [9], 34% [at 8.44 µM]. Moreover, in [13], the outcome was “inactive [at 10.7 µM]”. The outcome in assay [5], in [6], in assay [15] and in assay [11] was inactive.
As for `OCCC#Cc1nc(-c2ccc(F)cc2)c(-c2ccncc2)n1CCCc1ccccc1`, the Potency result in assay [3] was “inactive”.
With `Cc1cc(SCc2sc(-c3ccc(C(F)(F)F)cc3)nc2C)ccc1OCC(=O)O`, the Potency in assay [1] is 19.7 µM (active); in [16] it was 2.48 µM (active); in assay [12], 3.55 µM (active); in assay [4], 2.78 µM (active) and 3.12 µM (active); in assay [18], 2.82 µM (active); in assay [19] it was 2.82 µM (active). Also, in [14], the Potency is 14.7 µM (active). Further, the Potency result in assay [17] and in assay [9] was “inactive” throughout. For the same molecule, the molecule was classed as inactive in assay [6].
Take `CCOc1cc(N2CCC(O)CC2)ccc1Nc1ncc2c(n1)N(C)c1ccccc1C(=O)N2C`: the Potency entry in assay [3] is “inactive”.
Consider `Cc1[nH]c(=O)c(C#N)cc1-c1ccc2nccn2c1`, for which the Potency entry in assay [1], in assay [2], in assay [3], in [4], in assay [14] and in assay [7] was “inactive” throughout. Moreover, the Potency entry in assay [9] and in assay [10] was “inactive” each time. In addition, the outcome in assay [5], in assay [6], in assay [15], in [8] and in [11] was inactive.
`CC(=O)NC(C)c1ccc(Oc2ccc(OC(C)C)cc2)cc1` (centres undefined): the Potency entry in [3] is “inactive”.
On the same count and under the same terms, next, `COc1ccc(-c2oc3cc(OC)ccc3c2C(=O)c2ccc(C#N)cc2)cc1`: “inactive”.
Regarding `Cc1cc(C=c2sc3nc4ccccc4n3c2=O)c(C)n1-c1ccccc1`, the Potency entry in assay [3] is “inactive”.

The values above are taken from PubChem BioAssay (NCATS).
